{"source": "PubChem BioAssay AID449762", "about": "(Southern Research Specialized Biocontainment Screening …, 2010)", "note": "The campaign covered roughly 330,000 compounds. About 1,900 (0.58%) were called active. Not shown: some 4% with an inconclusive outcome. These entries were drawn from the full list. Entries with a potency or affinity are not part of this list. Values without a mark were called inactive. Rule as the data show it: inconclusive = inhibition above about 70% without an active follow-up result; inactive = below that.", "data": [{"test": "M. tuberculosis growth inhibition, HTS (AID 449762);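 also: bacterial growth assessed after seven days of incubation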", "settings": "M. tuberculosis H37Rv growth inhibition, 7H9 media; at 25 µM; hits give high values", "units": {"inhibition": "%"}, "values": [{"smiles": "CS(=O)(=O)c1ccc(Cl)c(NC(=O)COC(=O)CCN=C2NS(=O)(=O)c3ccccc32)c1", "inhibition": -3.06}, {"smiles": "O=C(CCl)NN1C(=O)NC(c2ccccc2)(c2ccccc2)C1=O", "inhibition": 2.88}, {"smiles": "Cc1ccc(S(=O)(=O)NCC(=O)OCc2cc(=O)oc3cc(C)ccc23)cc1", "inhibition": -1.73}, {"smiles": "O=C(NC(=S)Nc1ccc2[nH]c(=O)[nH]c2c1)c1ccccc1F", "inhibition": -4.55}, {"smiles": "Clc1ccc2c(c1)C(OC1CN3CCC1CC3)c1ccccc1CS2", "note": "(configuration not stated)", "inhibition": 9.17}, {"smiles": "Brc1ccc2c(c1)C(C1=NCCN1)c1ccccc1CS2", "note": "(configuration not stated)", "inhibition": 0.75}, {"smiles": "CN(C)/N=C/c1c(O)ccc2ccccc12", "inhibition": 27.8}, {"smiles": "NC(=S)N/N=C/c1c(O)ccc2ccccc12", "inhibition": -0.33}, {"smiles": "CCCN(CCC)C(=O)c1ccc2nc(-c3ccc(OC)c(OC)c3)c(-c3ccc(OC)c(OC)c3)nc2c1", "inhibition": -2.59}, {"smiles": "CC1CCCN(C(=O)Cc2cccc3ccccc23)C1", "note": "(configuration not stated)", "inhibition": 7.05}, {"smiles": "CCN(c1ccccc1)S(=O)(=O)c1cccc(C(=O)Nc2ccc(C)cn2)c1", "inhibition": -11.7}, {"smiles": "COc1cccc(-c2cccc(NC(=O)C3CCN(C4CCOCC4)CC3)c2)c1", "inhibition": 6.63}, {"smiles": "Cc1ccc(/C=N/N2C(=O)C3C(C2=O)C2C=CC3C23CC3)o1", "note": "(configuration not stated)", "inhibition": -4.61}, {"smiles": "O=C1C2C(C(=O)N1/N=C/c1ccc(N3CCCCC3)o1)C1C=CC2C12CC2", "note": "(configuration not stated)", "inhibition": 6.38}, {"smiles": "CC(C)(C)n1nnnc1C(c1ccc(Cl)cc1)N1CCCc2ccccc21", "note": "(configuration not stated)", "inhibition": -4.81}, {"smiles": "N#C/C(=N\\Nc1ccc(Cl)cc1)C(N)=S", "inhibition": 59.5}, {"smiles": "N#C/C(=N\\Nc1ccccc1)C(N)=S", "inhibition": 2.54}, {"smiles": "Cc1ccc(C)c(N=Nc2nc3ccccc3n2C)c1", "inhibition": -4.4}, {"smiles": "Cn1c(NN=O)nc2ccccc21", "inhibition": 0.37}, {"smiles": "CCCCCc1ccc(-c2cn(CN3C(=O)c4ccccc4C3=O)nn2)cc1", "inhibition": -0.74}, {"smiles": "COC(=O)c1cc(COC(=O)c2ccc3ccccc3n2)oc1C", "inhibition": 5.66}, {"smiles": "O=C(Cc1ccc([N+](=O)[O-])cc1)Nc1ccc(Cl)cc1", "inhibition": -3.64}, {"smiles": "CCc1cccc(NC(=O)Cc2ccc([N+](=O)[O-])cc2)c1", "inhibition": -1.32}, {"smiles": "Fc1ccc(CSc2ccc3nnc(-c4cccnc4)n3n2)cc1", "inhibition": -5.63}, {"smiles": "Cn1c(-c2ccc(=O)[nH]c2)nc2ccccc21", "inhibition": -2.91}, {"smiles": "COC(=O)CC(NC(=O)c1ccco1)c1cccc2ccccc12", "note": "(configuration not stated)", "inhibition": -11}, {"smiles": "C[C@]12CC[C@@H]3c4ccc(O)cc4CC[C@H]3[C@@H]1CC[C@@H]2OC(=O)CCC(=O)O", "inhibition": 5.59}, {"smiles": "CC(=O)O[C@H]1CC[C@H]2[C@@H]3CCc4cc(O)ccc4[C@H]3CC[C@]12C", "inhibition": 3.79}, {"smiles": "COc1ccc(/C=N/NC(=O)c2nonc2C)cc1", "inhibition": 5.08}, {"smiles": "COc1ccc(CCNC(=O)CSc2nn(-c3ccccc3)c(=S)s2)cc1", "inhibition": -1.49}, {"smiles": "O=C(NC1CCCCC1)C(c1ccc2ncccc2c1)N(Cc1ccc2c(c1)OCO2)C(=O)c1cccs1", "note": "(configuration not stated)", "inhibition": 7}, {"smiles": "COc1ccc(C(=O)N(Cc2ccco2)C(C(=O)NC2CCCC2)c2ccc(O)cc2)cc1OC", "note": "(configuration not stated)", "inhibition": -4.43}, {"smiles": "COc1cc(C(=O)Nc2ccc3nc4n(c(=O)c3c2)CCCC4)ccc1Br", "inhibition": 0.83}, {"smiles": "O=[N+]([O-])c1ccc(N2CCN(Cc3ccccc3)CC2)s1", "inhibition": 62.1}, {"smiles": "O=[N+]([O-])c1ccc(CN2CCCCCC2)s1", "inhibition": -2.04}, {"smiles": "CC(=O)N(CC1CCCO1)c1nnc(-c2cnccn2)s1", "note": "(configuration not stated)", "inhibition": -7.32}, {"smiles": "CCCOC(=O)C[N+](C)(C)CCOC1CC2CCC1(C)C2(C)C", "note": "(configuration not stated)", "inhibition": -2.27}, {"smiles": "CCOC(=O)C[N+](C)(C)CCOC1CC2CCC1(C)C2(C)C", "note": "(configuration not stated)", "inhibition": 0.01}, {"smiles": "CCN(CC)c1ccc(C=NCCNS(=O)(=O)c2ccc(C)cc2)cc1", "inhibition": -5.21}, {"smiles": "CCOc1cc(/C=N/Nc2nc3ccccc3[nH]2)cc(Br)c1OCC(=O)N(C)C", "inhibition": 54.1}, {"smiles": "CCOc1cc(/C=C2\\COc3ccccc3C2=O)ccc1OCC(=O)N(C)C", "inhibition": 36.2}, {"smiles": "Nn1c(SCC(=O)Nc2ccccc2)nnc1C1CCCCC1", "inhibition": -4.13}, {"smiles": "CCO[C@H]1OC(C(=O)NC2CC2)=C[C@@H](c2csc3ccccc23)[C@@H]1CCCO", "inhibition": 2.79}, {"smiles": "O=C(CC1C(=O)NCCN1Cc1c(F)cccc1Cl)NC1CCCC1", "note": "(configuration not stated)", "inhibition": -8.1}, {"smiles": "O=[N+]([O-])c1cc(Cl)ccc1N1CCN(c2cccc(C(F)(F)F)c2)CC1", "inhibition": 12}, {"smiles": "CN(C)CCCN(C(=O)c1ccc(S(=O)(=O)N2CCc3ccccc32)cc1)c1nc2ccc(Cl)cc2s1", "inhibition": 6.05}, {"smiles": "CN(C)CCCN(C(=O)c1ccc(S(=O)(=O)N2CCc3ccccc32)cc1)c1nc2ccc(F)cc2s1", "inhibition": 2.5}, {"smiles": "COc1ccccc1NC(=S)N(Cc1ccc(C(=O)O)cc1)Cc1ccc(OC)c(OC)c1", "inhibition": 1.31}, {"smiles": "O=C(NCc1n[nH]c(=S)n1-c1ccc(F)cc1)c1ccc(S(=O)(=O)N2CCCCC2)cc1", "inhibition": 0.39}, {"smiles": "Cc1ccc(CNC(=O)c2ccc(Cn3cc(-c4ccc(C)cc4)nc3-c3ccncc3)cc2)cc1", "inhibition": 8.49}, {"smiles": "CCCNC(=O)c1ccc(Cn2cc(-c3ccc(OC)cc3)nc2C(C)N)cc1", "note": "(configuration not stated)", "inhibition": -9.06}, {"smiles": "O=C(NCCc1ccccc1Cl)C1CCC(=O)N(C2CCCCCC2)C1", "note": "(configuration not stated)", "inhibition": 4.37}, {"smiles": "COc1cc(OC)cc(C(=O)NCCSC2CCCCC2)c1", "inhibition": 1.7}, {"smiles": "C=CCc1ccccc1OCC(O)CN1CCN(c2ccc(C)cc2)CC1", "note": "(configuration not stated)", "inhibition": 8.24}, {"smiles": "O=C(c1cc2ccccc2[nH]1)N(Cc1cccnc1)CC1CCCN(C2CCCCC2)C1", "note": "(configuration not stated)", "inhibition": 58}, {"smiles": "COC(=O)c1ccccc1C(=O)N(Cc1cccnc1)CC1CCCN(C2CCCCC2)C1", "note": "(configuration not stated)", "inhibition": 2.83}, {"smiles": "CCN(C(=O)c1ccccc1F)c1nc(-c2ccc(OC)cc2)cs1", "inhibition": 5.39}, {"smiles": "CCOC(=O)CCc1c(C)c2ccc(OCC(=O)OC(C)C)cc2oc1=O", "inhibition": 26.9}, {"smiles": "CCc1c(C)c2ccc(OCC(N)=O)cc2oc1=O", "inhibition": 4.28}, {"smiles": "COCCCNc1nc2cc(OC)c(OC)cc2c2nc(-c3ccccc3)nn12", "inhibition": 13}, {"smiles": "CCN(CC)CCCNc1nc2ccccc2c2nc(-c3ccncc3)nn12", "inhibition": -0.63}, {"smiles": "CCCCCCCCCCCC(=O)N1CC(=O)NC(=O)C1", "inhibition": -0.85}, {"smiles": "CC(C)CCN1CC(=O)N2[C@@H](Cc3c([nH]c4ccccc34)C2(C)C)C1=O", "inhibition": 1.66}, {"smiles": "c1ccc(Oc2nc(-c3cccnc3)nc3ccccc23)cc1", "inhibition": 13.2}, {"smiles": "Cc1ccc(Oc2nc(-c3cccnc3)nc3ccccc23)c([N+](=O)[O-])n1", "inhibition": 3.26}, {"smiles": "CCC(C)N1CCN(C(=O)Cc2ccccc2)CC1", "note": "(configuration not stated)", "inhibition": 4.3}, {"smiles": "Cc1cc(=O)oc2cc(OCC(=O)N3CCN(C(C)c4ccccc4)CC3)c(Cl)cc12", "note": "(configuration not stated)", "inhibition": -5.58}, {"smiles": "Cc1ccc(NC(=O)CN(C)C(=O)c2cccc(S(=O)(=O)NCc3ccccc3)c2)cc1", "inhibition": 2.27}, {"smiles": "O=C(NCCc1ccccc1)c1ccc(CS(=O)Cc2ccc(Cl)cc2)o1", "note": "(configuration not stated)", "inhibition": 3.87}, {"smiles": "CCOc1ccc(CCNC(=O)c2ccc(CS(=O)Cc3ccc(Cl)cc3)o2)cc1", "note": "(configuration not stated)", "inhibition": -1.24}, {"smiles": "CCCn1c(N)cc(=O)n(CCC)c1=O", "inhibition": 8.69}, {"smiles": "Clc1ccccc1CN1CCN(c2ccccc2Cl)CC1", "inhibition": -2.43}, {"smiles": "COc1cccc(-c2cc3nc4c(c(N5CCC6(CC5)OCCO6)n3n2)CCCC4)c1", "inhibition": 12.8}, {"smiles": "Clc1cccc(-c2cc3nc4c(c(N5CCOCC5)n3n2)CCCC4)c1", "inhibition": 58.9}, {"smiles": "c1coc(CNc2c3c(nc4ncnn24)CCCC3)c1", "inhibition": -6.82}, {"smiles": "CN(C)CCCNc1c2c(nc3cc(-c4cccc(F)c4)nn13)CCC2", "inhibition": 1.49}, {"smiles": "C(=NCCCN1CCOCC1)c1ccc2c(c1)OCO2", "inhibition": -12.4}, {"smiles": "COc1cc(NC(=O)C23CC4CC(C2)CC(n2nnc(C)n2)(C4)C3)c(OC)cc1Cl", "inhibition": 2.98}, {"smiles": "COc1cc2cc(C(c3nnnn3C3CCCC3)N3CCc4ccccc43)c(=O)[nH]c2cc1OC", "note": "(configuration not stated)", "inhibition": 0.64}, {"smiles": "CCC(C)(C)n1nnnc1C(c1cc2cc(OC)ccc2[nH]c1=O)N1CCc2ccccc21", "note": "(configuration not stated)", "inhibition": 64.6}, {"smiles": "COc1ccc(CN2CCCC(C(=O)c3ccc(Cl)cc3)C2)cc1Cn1cccn1", "note": "(configuration not stated)", "inhibition": -5.07}, {"smiles": "COc1ccc(CN2CCCC(C(=O)c3cccc(OC(C)C)c3)C2)cc1Cn1cccn1", "note": "(configuration not stated)", "inhibition": -6.67}, {"smiles": "COC12C(COC(N)=O)C3=C(C(=O)C(C)=C(N)C3=O)N1CC1C2N1C", "note": "(configuration not stated)", "inhibition": 100}, {"smiles": "CCCNC1=C(C)C(=O)C2=C(C1=O)C(COC(N)=O)[C@]1(OC)C3NC3CN21", "note": "(some centres not stated)", "inhibition": -1.51}, {"smiles": "CC(=O)N1CCN(c2ccc(NC(=S)NC(=O)/C=C/c3ccccc3)cc2)CC1", "inhibition": 1.44}, {"smiles": "COC(=O)c1cc(N=Cc2c(O)c3ccccc3oc2=O)cc(C(=O)OC)c1", "inhibition": -16.3}, {"smiles": "CCOC(=O)c1ccccc1N=Cc1c(O)c2ccccc2oc1=O", "inhibition": 5.1}, {"smiles": "CCOC(=O)c1ccc(N=Cc2nc(-c3ccccc3)oc2OC(C)=O)cc1", "inhibition": 39.2}, {"smiles": "Cn1c(/C=N/O)nc2ccccc21", "inhibition": -1.93}, {"smiles": "COc1ccc(C(O)c2ncc(C(F)(F)F)cc2Cl)cc1", "note": "(configuration not stated)", "inhibition": 12.8}, {"smiles": "Cc1cc(C(=O)N/N=C2\\CC(=O)CC(C)(C)C2)c2ccccc2n1", "inhibition": 5.98}, {"smiles": "COCCn1c(NCc2ccc(C)cc2)nc2c1c(=O)[nH]c(=O)n2C", "inhibition": 2.2}]}]}
